Shown are actives, neighbours in structure and some others; about 3.5% of the full set was active somewhere.
TEAD-YAP block: TEAD-YAP interaction inhibition; 640,000 tested, 1.4% active; HEK-TIYL cells, TEAD-Gal4/YAP UAS-luciferase luminescence; AID 1259422; inhibition, % at 9.12 µM; in the data active = inhibition above about 32%;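 also: 0% = median of test compound wells and 100% = reference inhibitor wells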
MITF primary: blocks human microphthalmia-associated transcription factor. inhibition, % at 2.6 µM. O75030. AlphaScreen MITF homodimerization, bead proximity signal. 650,000 tested, 0.91% active; in the data active = inhibition above about 50%;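 also: 0% = vehicle wells with protein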
GPR151 ag: human GPR151 activation | Q8TDV0 | PathHunter beta-arrestin GPR151 cells, luminescence | activation, % at 11.2 µM | 650,000 tested, 1% active | AID 1508602; in the data active = activation above about 4.9%;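 also: 0% = median of compound wells and 100% = cells with positive control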
Target sequence (Q8TDV0 whole entry, looked up): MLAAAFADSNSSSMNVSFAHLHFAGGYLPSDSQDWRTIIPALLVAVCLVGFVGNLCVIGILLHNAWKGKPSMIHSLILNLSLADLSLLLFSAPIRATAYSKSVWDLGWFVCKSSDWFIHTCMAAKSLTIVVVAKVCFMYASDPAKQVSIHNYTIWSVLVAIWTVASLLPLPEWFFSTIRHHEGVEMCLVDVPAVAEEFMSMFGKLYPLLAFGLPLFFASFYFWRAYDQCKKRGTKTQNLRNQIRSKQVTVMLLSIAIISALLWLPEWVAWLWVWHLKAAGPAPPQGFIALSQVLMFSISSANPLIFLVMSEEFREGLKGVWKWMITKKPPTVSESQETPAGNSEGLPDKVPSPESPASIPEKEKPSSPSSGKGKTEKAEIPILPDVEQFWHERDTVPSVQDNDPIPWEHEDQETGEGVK
FBW7 activator: activators of human E3 ligase FBW7; Q969H0; 650,000 tested, 0.13% active; normalized activity (activation), % at 26.1 µM; AlphaScreen FBW7–phospho-cyclin E peptide binding, activator screen; AID 1259310; in the data active = normalized activity above about 1.9%;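 also: purified mutant Fbw7 with reduced substrate affinity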
MITF confirm: confirmation of human MITF inhibitors. shares compounds with MITF primary. AlphaScreen MITF homodimerization, biotin/His-MITF beads. inhibition, % at 2.6 µM. 4,700 tested, 16% active;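 active = inhibition above a cutoff derived from the DMSO control wells, cut at about 28% in these data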;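 also: 0% = MITF dimer wells with DMSO only; inhibitors lower the bead chemiluminescence by keeping MITF from dimerizing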
AS interf DR: AlphaScreen optical interference, dose response counter-screen | shares compounds with MITF primary | AlphaScreen optical interference counterscreen, cell-free | IC50, µM | 480 tested, 6% active | AID 1259373; call rule not given here
AlphaScreen intf2: counter-screen: compounds optically interfering with AlphaScreen; shares compounds with MITF primary; LysRS AlphaScreen counterscreen, signal interference, triplicate; inhibition, % at 2.6 µM; 4,700 tested, 7.6% active; AID 1259376;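 active = inhibition above a cutoff derived from the DMSO control wells, cut at about 30% in these data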
The depositor's hits bear a star; nt = not tested or not shown; ! = a repeat was not active.

SMILES | TEAD-YAP block | MITF primary | GPR151 ag | FBW7 activator | MITF confirm | AlphaScreen intf2 | others
Cc1cc(C)nc(NS(=O)(=O)c2ccc(NC(=O)Cc3ccc(F)cc3)cc2)n1 | -2 | 5 | 0 | 0 | nt | nt
COc1cc(-c2ncnn2-c2cccc(Cl)c2)ccc1OCc1ccccc1 | -10 | 10 | -1 | 0 | nt | nt
Cc1cc(N)c(O)c2ncccc12 | 6 | 81* | 0 | 0 | 104* | 101*
C=CCc1cccc(Cl)c1OCCN1CCNCC1 | 7 | 56* | 0 | 0 | -14 | -2
NC(=O)c1ccc(Nc2nccc(-c3ccccc3)n2)cc1 | 23 | -12 | -4 | 1 | nt | nt
Cc1ccc(CN2CCN(C(=O)c3ccncc3)CC2)cc1 | 1 | 65* | 3 | 0 | -1 | -4
CCCCCn1c(=O)c2ccccc2n2c(Cn3ncc(Cl)c(Cl)c3=O)nnc12 | 11 | 1 | 0 | 0 | nt | nt
COC(=O)c1ccc(NC(=O)CN2CCC(Cn3c(C)nc4ccccc43)CC2)cc1 | 12 | 68* | 0 | 0 | 5 | 22
Cc1cc(S(=O)(=O)N2CCCCCC2)ccc1-n1cnnn1 | -4 | 9 | 0 | 0 | nt | nt
CN(C)C(=O)N1CCN(S(=O)(=O)c2cccc([N+](=O)[O-])c2)CC1 | 13 | 77* | 0 | 0 | 30* | -6 | AS interf DR=>6.5
CN(C)c1ccc(/C=N/NC(=O)c2cc(O)cc(O)c2)cc1 | 2 | 22 | -2 | 1 | nt | nt
CC1CCc2sc3ncnc(N4CCN(c5ccccn5)CC4)c3c2C1 (stereo not drawn) | 6 | -7 | -1 | 0 | nt | nt
CS(=O)(=O)N1CCN(c2ccc(-c3ccccn3)nn2)CC1 | -25 | 87* | -3 | -1 | 107* | 101*
O=C(NCc1ccccn1)C1CCN(S(=O)(=O)N2CCC3(CC2)OCCO3)CC1 | 1 | 52* | 1 | 0 | 17 | 14
CC1CCc2c(sc3nc(C4CC4)nc(N4CCN(C(=O)c5cccnc5)CC4)c23)C1 (stereo not drawn) | 2 | 10 | 0 | 0 | nt | nt
CCc1ccc(CN2CCN(S(=O)(=O)Cc3ccccc3)CC2)cc1 | 15 | 60* | -2 | 0 | 6 | 13
O=C1c2c(O)cccc2Cc2cccc(O)c21 | 0 | 86*! | -1 | 0 | 116* | -23 | AS interf DR=>6.5
Cc1c(C(=O)Oc2ccc(Br)cc2)sc2ncn(C)c(=O)c12 | 1 | 13 | 1 | 0 | nt | nt
Cc1ccc(F)c(CN[C@H]2C[C@H]3C(=O)N[C@H](C)C(=O)N3C2)c1 | -3 | 1 | -1 | 0 | nt | nt
O=[N+]([O-])c1ccc(O)c(CN2CCCC(O)C2)c1 (stereo not drawn) | 7 | -3 | 0 | 0 | nt | nt
O=C1CCCN1c1cccc(NS(=O)(=O)c2cccc3ccccc23)c1 | 0 | 51* | 3 | 0 | 6 | -1
CCN1CCN(C(=O)C(C)N(c2cc(C)cc(C)c2)S(C)(=O)=O)CC1 (stereo not drawn) | -2 | 10 | 3 | 0 | nt | nt
O=C(COC(=O)/C=C/c1ccco1)NCc1ccco1 | -3 | 63* | -2 | 0 | 64* | -1 | AS interf DR=>6.6
O=C(O)COc1ccc(N2C(=O)c3ccccc3C2=O)cc1 | -2 | 16 | -1 | 0 | nt | nt
COc1ccc(C(=O)Nc2cccnc2)cc1OC | -18 | -2 | -1 | 0 | nt | nt
SMILES | TEAD-YAP block | MITF primary | GPR151 ag | FBW7 activator | MITF confirm | AlphaScreen intf2 | others
CC1CC(C)CN(C(=O)c2cccs2)C1 (stereo not drawn) | 7 | 10 | 0 | 0 | nt | nt
Cc1ccccc1CN1CCN(C(=O)CCC2CCCC2)CC1 | 11 | 53* | 0 | 0 | -8 | -1
N#CCCN(CCC#N)C(=O)Cc1ccc(Br)cc1 | 7 | 12 | 2 | 1 | nt | nt
Clc1ccc(CN2CCN(C3CCCCC3)CC2)cc1 | -9 | 67* | 0 | 0 | 5 | 17
CSc1ccc(CN2CCN(S(=O)(=O)Cc3ccccc3)CC2)cc1 | 14 | 72* | 0 | 0 | 10 | 13
O=C(N/N=C/c1ccccc1O)c1cc(Br)ccc1O | 2 | 8 | 3 | 0 | nt | nt
CCN(CC)CC(O)CNCc1ccc(Cl)cc1 (stereo not drawn) | -7 | 54* | 2 | 0 | 13 | 17
OC(CN1CCOCC1)CN1CCN(Cc2ccc3c(c2)OCO3)CC1 (stereo not drawn) | -1 | 76* | 0 | 0 | 7 | 10

Screening data: PubChem BioAssay, The Scripps Research Institute Molecular Screening Center
